Laboratory results as given in ChEMBL document CHEMBL2218924, “A broad activity screen in support of a chemogenomic map for kinase signalling research and drug discovery” (Biochem J, 2013).

Experiments:
[1] = target: T1, Serine/threonine-protein kinase 17A (Homo sapiens) (UniProt Q9UEE5); settings: at 1 µM
T1 sequence (whole entry): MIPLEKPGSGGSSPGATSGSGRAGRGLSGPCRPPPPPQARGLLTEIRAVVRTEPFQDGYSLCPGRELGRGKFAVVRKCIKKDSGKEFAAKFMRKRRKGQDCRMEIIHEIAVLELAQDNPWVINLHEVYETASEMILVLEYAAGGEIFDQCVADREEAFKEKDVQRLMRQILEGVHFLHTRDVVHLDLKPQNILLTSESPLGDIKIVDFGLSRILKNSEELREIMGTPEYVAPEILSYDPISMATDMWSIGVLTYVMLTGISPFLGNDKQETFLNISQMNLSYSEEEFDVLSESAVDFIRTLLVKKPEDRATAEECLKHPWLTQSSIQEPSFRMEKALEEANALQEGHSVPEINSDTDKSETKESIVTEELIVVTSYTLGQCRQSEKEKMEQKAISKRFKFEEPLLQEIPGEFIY

[2] = target: T1, Serine/threonine-protein kinase 17A (Homo sapiens); settings: at 10 µM
[3] = target: T2, Dual specificity tyrosine-phosphorylation-regulated kinase 2 (Homo sapiens) (UniProt Q92630); settings: at 1 µM
T2 sequence (whole entry): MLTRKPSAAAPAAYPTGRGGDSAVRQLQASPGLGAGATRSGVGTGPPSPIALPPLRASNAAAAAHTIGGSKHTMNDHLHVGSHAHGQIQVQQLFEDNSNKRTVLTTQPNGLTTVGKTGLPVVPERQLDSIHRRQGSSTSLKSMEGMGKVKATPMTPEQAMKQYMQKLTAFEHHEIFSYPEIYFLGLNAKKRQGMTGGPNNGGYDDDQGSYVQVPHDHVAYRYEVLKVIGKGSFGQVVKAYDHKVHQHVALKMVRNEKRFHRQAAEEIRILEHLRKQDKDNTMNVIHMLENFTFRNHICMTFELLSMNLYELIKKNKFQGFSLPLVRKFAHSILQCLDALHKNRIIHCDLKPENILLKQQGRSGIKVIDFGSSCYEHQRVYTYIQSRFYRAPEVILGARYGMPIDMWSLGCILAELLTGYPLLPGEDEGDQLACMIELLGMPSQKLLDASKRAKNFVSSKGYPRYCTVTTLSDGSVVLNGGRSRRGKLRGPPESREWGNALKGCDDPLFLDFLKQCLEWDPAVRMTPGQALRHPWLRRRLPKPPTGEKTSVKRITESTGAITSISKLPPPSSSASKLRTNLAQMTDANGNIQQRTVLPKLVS

[4] = target: T2, Dual specificity tyrosine-phosphorylation-regulated kinase 2 (Homo sapiens); settings: at 10 µM
[5] = target: T3, Ephrin type-A receptor 1 (Homo sapiens) (UniProt P21709); settings: at 1 µM
T3 sequence (whole entry): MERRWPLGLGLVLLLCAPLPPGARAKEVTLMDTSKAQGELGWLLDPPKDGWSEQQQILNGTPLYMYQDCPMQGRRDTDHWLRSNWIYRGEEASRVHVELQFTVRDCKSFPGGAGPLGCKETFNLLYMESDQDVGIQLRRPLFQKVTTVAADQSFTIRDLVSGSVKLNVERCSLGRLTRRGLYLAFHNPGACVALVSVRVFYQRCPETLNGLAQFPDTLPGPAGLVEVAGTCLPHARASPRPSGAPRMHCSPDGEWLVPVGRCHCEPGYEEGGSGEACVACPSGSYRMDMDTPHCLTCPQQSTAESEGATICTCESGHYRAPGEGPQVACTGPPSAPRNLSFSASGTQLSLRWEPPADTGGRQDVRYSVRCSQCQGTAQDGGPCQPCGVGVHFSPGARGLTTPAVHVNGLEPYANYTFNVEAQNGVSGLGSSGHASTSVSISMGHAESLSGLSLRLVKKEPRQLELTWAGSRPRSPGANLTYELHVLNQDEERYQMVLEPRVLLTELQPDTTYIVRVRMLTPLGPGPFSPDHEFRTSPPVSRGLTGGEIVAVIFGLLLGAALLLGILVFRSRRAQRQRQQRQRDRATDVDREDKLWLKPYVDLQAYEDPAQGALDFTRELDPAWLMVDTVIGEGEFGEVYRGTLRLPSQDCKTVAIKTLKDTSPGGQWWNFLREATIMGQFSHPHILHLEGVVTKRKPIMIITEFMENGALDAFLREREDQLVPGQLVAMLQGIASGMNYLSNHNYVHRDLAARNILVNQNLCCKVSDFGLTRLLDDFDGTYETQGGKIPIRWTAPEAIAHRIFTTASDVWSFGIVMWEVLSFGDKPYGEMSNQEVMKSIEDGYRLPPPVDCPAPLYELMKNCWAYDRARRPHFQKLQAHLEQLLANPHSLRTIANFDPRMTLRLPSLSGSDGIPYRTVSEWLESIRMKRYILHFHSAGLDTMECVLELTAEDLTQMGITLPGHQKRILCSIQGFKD

[6] = target: T3, Ephrin type-A receptor 1 (Homo sapiens); settings: at 10 µM
[7] = target: Ephrin type-A receptor 2 (Homo sapiens) (UniProt P29317); settings: at 1 µM
[8] = target: Ephrin type-A receptor 2 (Homo sapiens) (UniProt P29317); settings: at 10 µM
[9] = target: T4, Ephrin type-A receptor 3 (Homo sapiens) (UniProt P29320); settings: at 1 µM
T4 sequence (whole entry): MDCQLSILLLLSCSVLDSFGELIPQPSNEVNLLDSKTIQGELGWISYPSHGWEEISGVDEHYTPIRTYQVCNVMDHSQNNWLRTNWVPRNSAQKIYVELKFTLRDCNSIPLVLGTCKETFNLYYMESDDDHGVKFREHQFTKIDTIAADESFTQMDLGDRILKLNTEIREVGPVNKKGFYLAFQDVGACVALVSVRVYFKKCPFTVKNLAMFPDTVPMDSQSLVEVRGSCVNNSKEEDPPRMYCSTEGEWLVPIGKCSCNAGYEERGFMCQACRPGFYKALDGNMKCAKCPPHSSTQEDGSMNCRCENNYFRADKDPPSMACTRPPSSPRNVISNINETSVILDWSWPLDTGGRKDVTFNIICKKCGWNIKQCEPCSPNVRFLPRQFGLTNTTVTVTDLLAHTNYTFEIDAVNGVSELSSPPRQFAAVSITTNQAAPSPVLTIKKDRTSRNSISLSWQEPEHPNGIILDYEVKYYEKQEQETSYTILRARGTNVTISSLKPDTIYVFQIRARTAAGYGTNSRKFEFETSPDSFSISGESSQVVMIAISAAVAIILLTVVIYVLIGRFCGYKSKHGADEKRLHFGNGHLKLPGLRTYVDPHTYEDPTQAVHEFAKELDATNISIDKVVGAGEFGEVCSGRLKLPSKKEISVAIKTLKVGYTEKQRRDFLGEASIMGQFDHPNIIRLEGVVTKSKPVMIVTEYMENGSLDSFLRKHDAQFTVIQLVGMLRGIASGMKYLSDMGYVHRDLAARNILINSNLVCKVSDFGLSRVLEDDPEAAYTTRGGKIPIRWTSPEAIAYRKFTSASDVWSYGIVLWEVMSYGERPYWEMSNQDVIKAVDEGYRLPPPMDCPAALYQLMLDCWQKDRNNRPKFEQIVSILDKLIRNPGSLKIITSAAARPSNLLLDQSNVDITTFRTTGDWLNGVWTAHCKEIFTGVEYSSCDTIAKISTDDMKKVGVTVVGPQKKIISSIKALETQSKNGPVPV

[10] = target: T4, Ephrin type-A receptor 3 (Homo sapiens); settings: at 10 µM
[11] = target: Ephrin type-A receptor 4 (Homo sapiens) (UniProt P54764); settings: at 1 µM
[12] = target: Ephrin type-A receptor 4 (Homo sapiens) (UniProt P54764); settings: at 10 µM
[13] = target: Ephrin type-A receptor 5 (Homo sapiens) (UniProt P54756); settings: at 1 µM
[14] = target: Ephrin type-A receptor 5 (Homo sapiens) (UniProt P54756); settings: at 10 µM
[15] = target: Ephrin type-A receptor 7 (Homo sapiens) (UniProt Q15375); settings: at 1 µM
[16] = target: Ephrin type-A receptor 7 (Homo sapiens) (UniProt Q15375); settings: at 10 µM
[17] = target: T5, Ephrin type-A receptor 8 (Homo sapiens) (UniProt P29322); settings: at 1 µM
T5 sequence (whole entry): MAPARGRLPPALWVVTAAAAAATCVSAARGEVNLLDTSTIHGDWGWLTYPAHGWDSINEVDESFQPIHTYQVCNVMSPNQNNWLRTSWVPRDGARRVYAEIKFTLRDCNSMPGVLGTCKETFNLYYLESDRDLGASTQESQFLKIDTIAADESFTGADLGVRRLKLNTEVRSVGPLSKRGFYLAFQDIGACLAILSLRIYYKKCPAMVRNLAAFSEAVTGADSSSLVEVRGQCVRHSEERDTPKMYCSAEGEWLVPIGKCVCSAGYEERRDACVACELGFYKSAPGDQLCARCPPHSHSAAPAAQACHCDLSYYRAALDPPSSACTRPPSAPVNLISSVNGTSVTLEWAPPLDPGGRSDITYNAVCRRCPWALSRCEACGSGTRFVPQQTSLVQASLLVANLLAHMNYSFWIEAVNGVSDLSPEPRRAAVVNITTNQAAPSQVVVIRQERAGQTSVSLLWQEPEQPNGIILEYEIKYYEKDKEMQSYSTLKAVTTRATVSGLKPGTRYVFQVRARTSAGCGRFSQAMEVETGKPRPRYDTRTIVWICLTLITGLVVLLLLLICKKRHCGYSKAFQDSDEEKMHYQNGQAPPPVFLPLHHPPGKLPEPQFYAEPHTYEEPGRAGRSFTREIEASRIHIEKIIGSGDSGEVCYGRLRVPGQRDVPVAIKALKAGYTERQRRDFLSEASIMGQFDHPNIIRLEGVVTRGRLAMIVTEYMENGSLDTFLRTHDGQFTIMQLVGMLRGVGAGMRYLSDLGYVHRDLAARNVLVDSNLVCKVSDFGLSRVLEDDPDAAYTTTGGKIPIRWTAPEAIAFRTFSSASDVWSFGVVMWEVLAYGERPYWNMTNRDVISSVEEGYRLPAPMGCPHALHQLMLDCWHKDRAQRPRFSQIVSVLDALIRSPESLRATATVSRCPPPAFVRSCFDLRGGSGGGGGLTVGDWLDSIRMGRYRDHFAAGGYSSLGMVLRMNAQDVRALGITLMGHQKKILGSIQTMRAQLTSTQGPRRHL

[18] = target: T5, Ephrin type-A receptor 8 (Homo sapiens); settings: at 10 µM
[19] = target: T6, Ephrin type-B receptor 1 (Homo sapiens) (UniProt P54762); settings: at 1 µM
T6 sequence (whole entry): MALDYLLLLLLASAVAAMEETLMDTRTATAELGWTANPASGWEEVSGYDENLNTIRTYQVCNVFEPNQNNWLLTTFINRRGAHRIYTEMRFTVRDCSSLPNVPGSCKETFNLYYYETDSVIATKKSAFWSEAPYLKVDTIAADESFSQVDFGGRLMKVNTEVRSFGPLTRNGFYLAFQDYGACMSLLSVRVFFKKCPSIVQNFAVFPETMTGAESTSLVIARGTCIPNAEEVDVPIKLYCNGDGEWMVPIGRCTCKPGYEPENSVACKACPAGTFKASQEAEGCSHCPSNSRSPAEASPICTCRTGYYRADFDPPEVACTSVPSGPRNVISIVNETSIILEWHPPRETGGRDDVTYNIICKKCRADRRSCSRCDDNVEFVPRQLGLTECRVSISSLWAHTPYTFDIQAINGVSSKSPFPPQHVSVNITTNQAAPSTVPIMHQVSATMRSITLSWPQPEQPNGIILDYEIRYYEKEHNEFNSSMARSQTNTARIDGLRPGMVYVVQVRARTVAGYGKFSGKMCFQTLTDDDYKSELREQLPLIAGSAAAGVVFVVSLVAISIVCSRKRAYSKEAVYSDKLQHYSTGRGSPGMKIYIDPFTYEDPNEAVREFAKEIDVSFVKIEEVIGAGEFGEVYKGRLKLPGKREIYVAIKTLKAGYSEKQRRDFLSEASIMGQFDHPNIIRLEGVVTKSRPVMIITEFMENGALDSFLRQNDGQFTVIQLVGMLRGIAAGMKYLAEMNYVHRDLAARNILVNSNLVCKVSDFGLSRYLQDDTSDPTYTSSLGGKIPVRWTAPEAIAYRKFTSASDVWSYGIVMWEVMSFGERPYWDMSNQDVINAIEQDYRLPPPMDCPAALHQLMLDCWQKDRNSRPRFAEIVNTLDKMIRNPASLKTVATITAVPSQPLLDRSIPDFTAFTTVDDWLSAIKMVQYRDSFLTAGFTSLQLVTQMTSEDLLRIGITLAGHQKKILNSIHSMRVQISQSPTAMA

[20] = target: Epidermal growth factor receptor (Homo sapiens) (UniProt P00533); settings: at 10 µM

Ephrin type-A receptor 5 (Homo sapiens), sequence (P54756 whole entry): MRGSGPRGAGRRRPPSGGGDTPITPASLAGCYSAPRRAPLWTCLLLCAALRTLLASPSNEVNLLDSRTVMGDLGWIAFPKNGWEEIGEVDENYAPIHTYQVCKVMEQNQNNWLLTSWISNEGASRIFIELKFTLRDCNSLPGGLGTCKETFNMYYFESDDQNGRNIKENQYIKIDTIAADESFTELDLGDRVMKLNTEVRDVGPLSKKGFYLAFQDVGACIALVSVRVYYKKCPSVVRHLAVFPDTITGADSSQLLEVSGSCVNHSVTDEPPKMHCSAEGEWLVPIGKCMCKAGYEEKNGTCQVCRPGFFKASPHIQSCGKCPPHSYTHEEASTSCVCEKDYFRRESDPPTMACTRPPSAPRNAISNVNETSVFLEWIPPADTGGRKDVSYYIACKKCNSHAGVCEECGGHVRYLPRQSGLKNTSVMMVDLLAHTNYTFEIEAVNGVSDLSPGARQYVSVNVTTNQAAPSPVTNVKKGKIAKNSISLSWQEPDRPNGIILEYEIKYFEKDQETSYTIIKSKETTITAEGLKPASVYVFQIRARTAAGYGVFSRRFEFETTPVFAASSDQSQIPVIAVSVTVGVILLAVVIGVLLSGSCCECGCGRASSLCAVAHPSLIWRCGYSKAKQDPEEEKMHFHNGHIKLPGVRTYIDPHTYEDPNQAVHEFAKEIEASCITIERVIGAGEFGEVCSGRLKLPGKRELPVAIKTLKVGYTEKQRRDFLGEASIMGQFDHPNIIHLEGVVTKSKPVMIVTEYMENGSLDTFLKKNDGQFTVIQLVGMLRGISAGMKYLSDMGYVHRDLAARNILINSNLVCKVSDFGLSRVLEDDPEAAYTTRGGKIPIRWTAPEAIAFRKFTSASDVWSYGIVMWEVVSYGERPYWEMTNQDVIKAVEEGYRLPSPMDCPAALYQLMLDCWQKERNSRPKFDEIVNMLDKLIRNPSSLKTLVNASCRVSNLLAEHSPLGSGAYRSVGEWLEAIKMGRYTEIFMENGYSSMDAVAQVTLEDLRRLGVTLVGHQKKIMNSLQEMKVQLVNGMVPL
Ephrin type-A receptor 4 (Homo sapiens), sequence (P54764 whole entry): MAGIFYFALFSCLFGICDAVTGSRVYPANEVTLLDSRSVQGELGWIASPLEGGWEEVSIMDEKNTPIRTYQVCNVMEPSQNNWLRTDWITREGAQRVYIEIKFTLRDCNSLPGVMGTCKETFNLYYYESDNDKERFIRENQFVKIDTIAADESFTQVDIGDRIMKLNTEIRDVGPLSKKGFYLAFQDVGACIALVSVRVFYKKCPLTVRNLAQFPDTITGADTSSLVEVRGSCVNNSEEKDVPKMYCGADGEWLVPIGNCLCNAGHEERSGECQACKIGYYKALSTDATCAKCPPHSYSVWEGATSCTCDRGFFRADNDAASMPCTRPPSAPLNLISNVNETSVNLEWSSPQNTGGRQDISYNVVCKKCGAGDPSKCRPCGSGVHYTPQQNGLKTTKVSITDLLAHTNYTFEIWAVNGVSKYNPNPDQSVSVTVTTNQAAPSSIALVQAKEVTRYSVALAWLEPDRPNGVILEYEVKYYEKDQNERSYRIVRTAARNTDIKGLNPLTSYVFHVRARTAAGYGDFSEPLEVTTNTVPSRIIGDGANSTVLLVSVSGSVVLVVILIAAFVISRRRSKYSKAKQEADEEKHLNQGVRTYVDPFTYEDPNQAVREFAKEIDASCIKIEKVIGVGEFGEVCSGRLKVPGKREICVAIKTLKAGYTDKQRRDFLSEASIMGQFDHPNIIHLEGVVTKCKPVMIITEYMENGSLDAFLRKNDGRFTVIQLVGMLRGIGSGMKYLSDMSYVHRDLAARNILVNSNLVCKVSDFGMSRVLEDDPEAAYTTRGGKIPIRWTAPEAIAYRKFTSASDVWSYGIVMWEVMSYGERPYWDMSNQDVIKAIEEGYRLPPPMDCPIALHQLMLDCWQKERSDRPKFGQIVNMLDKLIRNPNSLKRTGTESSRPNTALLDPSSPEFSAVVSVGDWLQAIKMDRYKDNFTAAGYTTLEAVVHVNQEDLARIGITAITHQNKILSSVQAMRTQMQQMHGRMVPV
Ephrin type-A receptor 2 (Homo sapiens), sequence (P29317 whole entry): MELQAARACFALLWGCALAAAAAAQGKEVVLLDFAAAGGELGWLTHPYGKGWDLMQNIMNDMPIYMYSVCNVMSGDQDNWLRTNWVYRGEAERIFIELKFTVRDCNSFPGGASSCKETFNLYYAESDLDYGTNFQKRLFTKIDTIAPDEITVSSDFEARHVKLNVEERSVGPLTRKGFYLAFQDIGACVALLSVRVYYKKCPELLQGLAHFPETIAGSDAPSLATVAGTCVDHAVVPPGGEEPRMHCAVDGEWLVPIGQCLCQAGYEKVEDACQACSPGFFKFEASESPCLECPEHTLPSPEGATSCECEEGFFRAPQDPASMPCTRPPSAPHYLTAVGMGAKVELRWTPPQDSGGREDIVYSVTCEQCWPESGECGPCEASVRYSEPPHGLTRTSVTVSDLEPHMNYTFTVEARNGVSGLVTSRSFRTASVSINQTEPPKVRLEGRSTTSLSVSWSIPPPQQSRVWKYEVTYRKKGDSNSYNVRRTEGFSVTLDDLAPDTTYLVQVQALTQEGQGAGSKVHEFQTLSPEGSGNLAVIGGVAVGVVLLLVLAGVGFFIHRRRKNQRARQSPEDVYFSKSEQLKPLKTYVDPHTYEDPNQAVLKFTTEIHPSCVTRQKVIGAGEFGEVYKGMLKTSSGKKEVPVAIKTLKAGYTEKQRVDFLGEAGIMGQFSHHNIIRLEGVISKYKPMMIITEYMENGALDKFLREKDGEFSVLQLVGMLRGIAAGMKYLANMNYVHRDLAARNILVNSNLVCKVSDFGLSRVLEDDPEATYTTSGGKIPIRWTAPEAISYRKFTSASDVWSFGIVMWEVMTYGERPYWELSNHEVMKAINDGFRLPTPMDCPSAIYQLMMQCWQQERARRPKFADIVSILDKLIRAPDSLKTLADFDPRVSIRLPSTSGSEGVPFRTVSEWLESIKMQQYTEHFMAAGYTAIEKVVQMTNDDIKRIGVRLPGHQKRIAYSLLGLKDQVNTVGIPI
Ephrin type-A receptor 7 (Homo sapiens), sequence (Q15375 28-998 limits assumed): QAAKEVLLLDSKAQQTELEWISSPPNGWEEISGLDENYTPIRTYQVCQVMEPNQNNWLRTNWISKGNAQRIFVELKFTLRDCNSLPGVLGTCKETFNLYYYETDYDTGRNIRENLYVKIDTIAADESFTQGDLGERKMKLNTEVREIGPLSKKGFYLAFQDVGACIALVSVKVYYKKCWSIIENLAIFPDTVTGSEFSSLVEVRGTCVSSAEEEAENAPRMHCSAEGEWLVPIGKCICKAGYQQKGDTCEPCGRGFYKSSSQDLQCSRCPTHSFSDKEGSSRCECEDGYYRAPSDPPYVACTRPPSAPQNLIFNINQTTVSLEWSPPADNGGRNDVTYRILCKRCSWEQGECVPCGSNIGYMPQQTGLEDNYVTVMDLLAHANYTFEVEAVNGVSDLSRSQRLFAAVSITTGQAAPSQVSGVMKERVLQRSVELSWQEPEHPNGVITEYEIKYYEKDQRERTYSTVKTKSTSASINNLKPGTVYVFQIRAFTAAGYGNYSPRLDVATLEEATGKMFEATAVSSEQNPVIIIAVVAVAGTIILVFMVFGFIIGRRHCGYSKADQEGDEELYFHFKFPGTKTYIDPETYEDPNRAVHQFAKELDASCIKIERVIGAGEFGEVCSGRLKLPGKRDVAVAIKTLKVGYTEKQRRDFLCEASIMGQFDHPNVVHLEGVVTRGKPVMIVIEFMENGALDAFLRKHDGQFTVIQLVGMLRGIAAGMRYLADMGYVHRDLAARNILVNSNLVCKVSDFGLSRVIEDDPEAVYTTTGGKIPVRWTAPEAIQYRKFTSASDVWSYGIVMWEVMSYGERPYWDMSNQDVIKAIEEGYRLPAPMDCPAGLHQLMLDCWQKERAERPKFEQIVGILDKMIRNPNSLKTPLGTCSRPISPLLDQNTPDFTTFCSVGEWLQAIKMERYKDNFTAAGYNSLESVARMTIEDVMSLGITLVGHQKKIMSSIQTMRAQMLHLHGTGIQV

Structure (SMILES)	residual activity [1] [%]	residual activity [2] [%]	residual activity [3] [%]	residual activity [4] [%]	residual activity [5] [%]	residual activity [6] [%]	residual activity [7] [%]	residual activity [8] [%]	residual activity [9] [%]	residual activity [10] [%]	residual activity [11] [%]	residual activity [12] [%]	residual activity [13] [%]	residual activity [14] [%]	residual activity [15] [%]	residual activity [16] [%]	residual activity [17] [%]	residual activity [18] [%]	residual activity [19] [%]	residual activity [20] [%]
C[S+]([O-])c1ccc(-c2nc(-c3ccc(F)cc3)c(-c3ccncc3)[nH]2)cc1 (stereo not drawn)	123	103	115	98	90	26	95	62	105	86	110	80	96	48	102	65	91	43	106	–
COc1ccc2c(c1)/C(=C/c1cnc[nH]1)C(=O)N2	–	–	77	16	–	–	–	–	–	–	–	–	–	81	–	–	–	–	–	97
